Results as given in the supplement of paper PMC10338343.
± gives the standard deviation.

Each sequence was assayed on MILI (PIWIL2) piRISC loaded with L1MC piRNA (26 nt) (assay: pre-steady-state target cleavage rate (min^-1); guide: L1MC piRNA 5'p-UAACUAAAUACUAUGCAAGCUGUAGG; MIWI and MILI are mouse PIWI proteins and EfPiwi is from a freshwater sponge; tags in brackets are library labels; higher = faster piRNA-guided slicing of the target). Details: auxiliary factor: 500 nM mouse GTSF1.
Method: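 Cleave-'n-Seq: a library of target RNAs (target site embedded in constant flanks, ACAGCATTCCGCGTTAGTGATATCCG... 5' flank; DNA-blocked outside the site) at 0.1 nM was incubated with 1 nM active mouse MILI or MIWI piRISC (synthetic 5'-monophosphorylated piRNA guide) with or without 500 nM mouse GTSF1 at 33 °C for 1 min to 16 h. Uncleaved targets were sequenced and normalised to non-target controls, and the pooled three trials were fitted to a burst-and-steady-state model to give the pre-steady-state cleavage rate (min^-1; k3 is constrained to at most 1e-4). Sequence is the target site only; target names encode pairing extent (gX:gY) and contiguous / 1-mismatch / 2-mismatch / bulge geometry. Fits with R² ≤ 0 are excluded.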

| Sequence | pre-steady-state target cleavage rate |
| --- | --- |
| UCCUGGUACAGGUUGCAUAGUAUAUAGUUA | 0.42 ± 0.089 |
| UCCUCGUACAGCUAGCAUAGUAUUUAGUUA | 0.281 ± 0.012 |
| UCCUGGAACAGCUUGCAUAGUAUUUAAGUUA | 0.195 ± 0.029 |
| UCCUGGAUCAGCUUGCAUAGUAAUAAGUUA | 0.189 ± 0.019 |
| UCCUGGAUCAGGUUGCAUAGUAUUAAGUUA | 0.144 ± 0.017 |
| UCCUCCUACAGCUUGAAUAGUAUUUAGUUA | 0.283 ± 0.015 |
| UCCUGGAUCAGCUUGCAUAGAAUUUAGAAA | 0.0123 ± 0.0052 |
| UCCUGGAUCAGCUUGCAUAGUAUGUUAGUUA | 0.199 ± 0.017 |
| UCCUGGUACAGCUAGCUUAGUAUUUAGUUA | 0.248 ± 0.023 |
| UCCUGCUUCAGCUUGCUUAGUAUUUAGUUA | 0.287 ± 0.011 |
| UCCUGGAUCAGCUUGCUAUGUAUUUAGUUA | 0.0176 ± 0.0068 |
| UCCUGCUUCAGGUUGCAUAGUAUUUAGUUA | 0.235 ± 0.015 |
| UCCUGGAUGUCCAAGCAUAGUAUUUAGUUA | 0.0263 ± 0.0097 |
| UCCUGGAUGAGCUUCCAUUGUAUUUAGUUA | 0.0518 ± 0.016 |
| UCCUGGAUGUCGUAGCAUAGUAUUUAGUUA | 0.0554 ± 0.011 |
| UCCUGCUAGUCCUUGCAUAGUAUUUAGUUA | 0.0977 ± 0.016 |
| UCCUGGAUGUCCUAGCAUAGUUUUUAGUUA | 0.0106 ± 0.0049 |
| UCCUGGAACAGCUUGCAUAGUAUUUUGUUA | 0.154 ± 0.029 |
| UCCUGCUACAUCUUGCAUAGUAUUUAGUUA | 0.239 ± 0.02 |
| UCCUCCUACAGCUUCCAUACUAUUUAGUUA | 0.0171 ± 0.0071 |
| UCCUGGAACUGCUUGCAUAGUAUUUAGUUA | 0.228 ± 0.016 |
| UCCUCCUACAGCCUGCAUAGUAUUUAGUUA | 0.287 ± 0.018 |

Same assay, conditions: auxiliary factor: none (no GTSF1)

| Sequence | pre-steady-state target cleavage rate |
| --- | --- |
| UCCUGGUACAGGUUGCAUAGUAUAUAGUUA | 0.00855 ± 0.0029 |
| UCCUCGUACAGCUAGCAUAGUAUUUAGUUA | 0.00766 ± 0.0022 |
| UCCUGGAACAGCUUGCAUAGUAUUUAAGUUA | 0.00781 ± 0.0028 |
| UCCUGGAUCAGCUUGCAUAGUAAUAAGUUA | 0.00409 ± 0.0028 |
| UCCUGGAUCAGGUUGCAUAGUAUUAAGUUA | 0.00601 ± 0.0021 |
| UCCUCCUACAGCUUGAAUAGUAUUUAGUUA | 0.00723 ± 0.002 |
| UCCUGGAUCAGCUACCAUAGUAUUUACAAA | < 0.0001 |
| UCCUGGAUCAGCUUGCAUAGUAUGUUAGUUA | 0.00633 ± 0.0025 |
| UCCUGGUACAGCUAGCUUAGUAUUUAGUUA | 0.00768 ± 0.0025 |
| UCCUGCUUCAGCUUGCUUAGUAUUUAGUUA | 0.00807 ± 0.0021 |
| UCCUGGAUCAGCUUGCUAUGUAUUUAGUUA | 0.00553 ± 0.0022 |
| UCCUGCUUCAGGUUGCAUAGUAUUUAGUUA | 0.0111 ± 0.003 |
| UCCUGGAUGUCCAAGCAUAGUAUUUAGUUA | 0.00547 ± 0.0023 |
| UCCUGGAUGUCGUAGCAUAGUAUUUAGUUA | 0.00344 ± 0.0024 |
| UCCUGCUAGUCCUUGCAUAGUAUUUAGUUA | 0.00689 ± 0.0019 |
| UCCUGGAUGUCCUAGCAUAGUUUUUAGUUA | 0.00512 ± 0.0022 |
| UCCUGCUACAUCUUGCAUAGUAUUUAGUUA | 0.0095 ± 0.0022 |
| UCCUGGAACUGCUUGCAUAGUAUUUAGUUA | 0.00612 ± 0.002 |
| UCCUCCUACAGCCUGCAUAGUAUUUAGUUA | 0.0111 ± 0.0024 |
